# Results as given in PubChem BioAssay AID488890 (Southern Research Specialized Biocontainment Screening …, 2010).
# Hit rate of the full screen: of about 320,000 compounds, about 1,300 (0.41%) were called active. Not shown: some 3% with an inconclusive outcome. The rule behind the calls is not given here. Not all results are given here. Potency and affinity values are given separately.
# Test: growth inhibition of non-replicating M. tuberculosis (AID 488890);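 note: plate controls were DMSO cells for no effect and high antibiotic wells for full effect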
# Conditions: Mycobacterium tuberculosis non-replicating, at 25 µM, stronger effect = higher value
row,Structure (SMILES),inhibition
1,O=C(CSc1ncccc1C(=O)O)NC1CCCCCCC1,-1.94%
2,Cc1cc(C)c(C)c(S(=O)(=O)NC(C(=O)O)C(C)C)c1C (centres undefined),-1.77%
3,Cc1cc(C)c(NC(=S)N2CCC(N(C)CC3CCCO3)CC2)c(C)c1 (centres undefined),-2.45%
4,O=C(C[n+]1cccc(Br)c1)c1ccc(-c2ccccc2)cc1,31.7%
5,CCCc1cc(C(=O)N2CCCC(N3CCN(c4ccccc4C)CC3)C2)n(C)n1 (centres undefined),8.14%
6,COc1ccccc1C(=O)NCCC(=O)Nc1ccc(S(=O)(=O)N2CCC(C)CC2)cc1,27.4%
7,Cc1cccc(C)c1NC(=O)CSc1nnc(Cc2ccccc2)o1,-8.32%
8,Cc1ccc(NC(=O)CSc2nnc(-c3ccco3)o2)cc1,27.5%
9,Cc1ccc(NC(=O)CSc2nnc(Cc3ccccc3)o2)c(C)c1,79.6%
10,Cc1ccc(NC(=O)CCSc2nnc(C)o2)cc1,9.37%
11,CC(=O)Nc1ccc(C(=O)CSc2nnc(Cc3ccccc3)o2)cc1,38.2%
12,CCNC(=O)CCSc1nnc(-c2ccco2)o1,-8.15%
13,O=C(CN1CCN(CCN2C(=O)c3cccc4cccc(c34)C2=O)CC1)c1ccc(F)cc1,79.3%
14,Cc1ccc(NC(=O)C2=NNC(=O)CC2)cc1S(=O)(=O)Nc1ccc(SC(F)F)cc1,6.44%
15,CC1CN(S(=O)(=O)c2cccc(C(=O)OCC(=O)N3CCCCCC3)c2)CC(C)O1 (centres undefined),-8.29%
16,COc1ccc2c(c1OC)C(=O)N(c1cccc(C)c1)C2,-2.97%
17,O=C(O)Cn1c(SCCOc2ccc(Cl)cc2)nc2ccccc21,1.68%
18,COc1cc(C)c(Cl)cc1S(=O)(=O)NCc1ccccn1,-0.9%
19,O=c1c2[nH]c3ccc(Br)cc3c2ncn1Cc1ccncc1,-8.92%
20,CCOC(=O)c1c(NC(=O)C2Cc3ccccc3C(=O)O2)sc2c1CCCC2 (centres undefined),-2.64%
21,Cc1ccc(OCC(O)CN2CCN(c3ccccn3)CC2)c(C)c1 (centres undefined),41.5%
22,Cc1ccc(NC(=O)C2CCCN2C(=O)Oc2ccccc2)c(C)c1 (centres undefined),-3.45%

row,Structure (SMILES),inhibition
1,O=C(NCc1ccccn1)Nc1ccc(F)c(Cl)c1,-1.66%
2,O=C(NCc1ccccn1)c1cc(-c2ccc(Cl)cc2)oc1C(F)(F)F,10.7%
3,O=C(Nc1nccs1)c1ccc(-c2ccc(F)c(Cl)c2)o1,29.7%
4,Clc1cccc(-c2ccc(CNCCCN3CCOCC3)o2)c1,-19.7%
5,COc1ccc(-c2ccc(CNCc3ccccn3)o2)cc1Cl,78.7%
6,Cc1c(Cl)cccc1NC(=O)NCc1ccccn1,-10.1%
7,Cc1c(C(=O)NCc2ccccn2)oc2c(Cl)cccc12,15.1%
8,Clc1ccc(-c2ccc(CNCC3CCCO3)o2)cc1 (centres undefined),72.6%
9,O=C1NCCN/C1=C\C(=O)c1cccc(Br)c1,-1.75%
10,CC1=C(C(=O)OC(C)C)C(c2coc3ccccc3c2=O)C2=C(CCCC2=O)N1 (centres undefined),21.4%
11,CCOc1ccccc1OCC(=O)OCc1csc(CC(=O)Nc2ccccc2C)n1,37.2%
12,COc1ccc(NC(=O)CSc2nc3ccsc3c(=O)n2CCCCCC(=O)O)cc1,-12.1%
13,O=C(c1ccc2c(c1)OCO2)N1CCC2(CC1)Oc1ccc(F)cc1C(=O)C21CC(c2ccccc2)=NO1 (centres undefined),42.7%
14,COc1cc(C(C)=O)ccc1OCC(=O)NCC1(N2CCCCC2)CCCCC1,23.8%
15,O=C(CCc1c[nH]c2ccccc12)N[C@@H](Cc1c[nH]c2ccc(O)cc12)C(=O)O,-12.9%
16,O=S(=O)(NCC(c1cccnc1)N1CCN(c2ccccc2)CC1)c1cccs1 (centres undefined),44.5%
17,O=C1CC(N2CCN(c3ccccc3)CC2)C(=O)N1c1ccc(Cl)cc1 (centres undefined),58.5%
18,Fc1ccc(-c2ccc(CNCc3ccccn3)o2)cc1,74.8%
19,O=C(NCc1ccccn1)Nc1ccc(Br)cc1,-10.5%
20,CC(C)c1ccc(N(C)C(=O)Cc2c(C(=O)O)n(C)c3ccccc23)cc1,-2.94%
21,N#CCc1c(C#N)c(N)nc(N2CCN(C=O)CC2)c1C#N,2.81%
22,Cc1[nH]c(C)c(S(=O)(=O)Nc2ccccc2Cl)c1C(=O)N1CCCC1,-4.19%

row,Structure (SMILES),inhibition
1,Cc1ccc(N(C)S(=O)(=O)c2cccc(C(=O)NNC(=O)c3ccncc3)c2)cc1,38.7%
2,COc1ccc([C@@H]2CC(=O)c3c(O)cc(O[C@@H]4OC(CO[C@@H]5OC(C)[C@H](O)[C@@H](O)[C@H]5O)[C@@H](O)[C@H](O)[C@H]4O)cc3O2)cc1O (some centres undefined),2.5%
3,CN=C(SCc1ccccc1)c1c(O)n(C)c(=O)n(C)c1=O,11.6%
4,CSC(=Nc1ccccc1)c1c(O)n(C)c(=O)n(C)c1=O,56.9%
5,CCOC(=O)C1C(=O)CC(=O)CC1CC(C)SCC (centres undefined),-2.43%
6,Cc1ccc(S(=O)(=O)N2CCN(C(=O)CCOc3cc(C)ccc3C)CC2)cc1,39.6%
7,N#C/C(=C\Nc1ccc(F)c(Cl)c1)C(=O)C1CC1,-9.33%
8,C[C@@H](C(=O)Nc1ccc(SC(F)F)cc1)N1C(=O)C2CCCCC2C1=O (some centres undefined),-9.99%
9,CCOC(=O)/C=C1\Nc2ccccc2SC1=O,19.5%
10,Cc1ccc(CNC(=O)C2(C)Oc3ccccc3NC2=O)cc1 (centres undefined),-3.05%
11,COC(=O)C1CCN(S(=O)(=O)c2c(C)n(C)c(=O)n(C)c2=O)CC1,-0.96%
12,CCNc1nc2ccccc2[nH]1,11.9%
13,O=C(Nc1ccccc1Oc1cccnc1)C1CCCN(Cc2cccc(Cl)c2)C1 (centres undefined),16.5%
14,CC(C)(C)c1ccc(/C=C2/SC(N3CCCC3)=NC2=O)cc1,73.6%
15,Cc1ccc(/C=C2\SC(N3CCCCC3)=NC2=O)cc1,77.7%
16,O=C(NC1CC2CCCC(C1)N2Cc1ccccc1)C1CCCCC1 (centres undefined),-4.43%
17,CCCCCCSc1ccc(-c2nc3ccc(C)cn3c2NCc2ccccc2)cc1OC,8.88%
18,O=C(COc1ccccc1)NCC(=O)N/N=C/c1ccccc1,12.4%
19,COc1ccc(-c2csc(C3=C(O)CN(CCCN4CCCC4=O)C3=N)n2)cc1OC,2.8%
20,Cc1ccc2oc(=O)c(/C=C(\O)c3ccco3)nc2c1,-4.98%
21,Cc1ccc2oc(=O)c(/C=C(\O)c3sc(C)nc3C)nc2c1,2.53%
22,O=c1oc2ccccc2nc1/C=C(\O)c1ccccc1,77.3%

row,Structure (SMILES),inhibition
1,Cc1ccc2oc(=O)c(/C=C(\O)c3cccs3)nc2c1,-10.4%
2,Cc1ccc2oc(=O)c(/C=C(\O)c3ccccc3)nc2c1,4.41%
3,Cc1ccc(/C(O)=C/c2nc3cc(C)ccc3oc2=O)cc1,18.1%
4,CC(C(=O)c1ccccc1)[n+]1cccc(C(N)=O)c1 (centres undefined),-11.2%
5,Cc1cc(=O)[nH]c(SCC(=O)Nc2ccc(S(=O)(=O)N3CCOCC3)cc2)n1,-13.9%
6,CN(c1ccc(C(=O)NC2CCCC2)cc1)S(=O)(=O)c1ccccc1,9.33%
7,CC(=O)Oc1ccc(OC(C)=O)c(S(=O)(=O)c2ccc(C)c(C)c2)c1,-1.53%
8,CCOC(=O)N1CCN(S(=O)(=O)c2ccc(C)cc2)C1c1ccc(OC)cc1 (centres undefined),16.9%
9,Brc1ccc2c(c1)C(c1ccc(N3CCOCC3)cc1)=NNC(c1cccs1)=N2,18.5%
10,c1ccc(-n2c(-c3ccco3)nnc2-c2ccco2)cc1,-0.67%
11,COC(=O)[C@@]1(Cc2ccc(OC)cc2)[C@H]2c3cc(C(=O)N(C)C)n(CCc4ccc(OC)c(Br)c4)c3C[C@H]2CN1C(=O)c1ccccc1,70.8%
12,CCSc1ncc(/C=N/Nc2ccc(F)cc2)n1C,60.8%
13,CCSc1ncc(/C=N/Nc2ccccc2)n1C,53.4%
14,COc1cc(CC(NC(C)=O)C(=O)NC2CCN(c3c4c(nc5ncnn35)CCC4)CC2)cc(OC)c1 (centres undefined),-7.76%
15,Cc1nnsc1C(=O)N/N=C/c1ccccc1,-14.8%
16,CCOc1ccc2ccccc2c1/C=N/NC(=O)c1ccc(C)nc1,6.31%
17,O=C(N/N=C/c1ccccc1O)c1ccncc1,67.2%
18,O=C(N/N=C/c1cccc2ccccc12)c1cccnc1,77.8%
19,CCOc1ccc2ccccc2c1/C=N\NC(=O)c1ccc([N+](=O)[O-])cc1,8.86%
20,O=C(N/N=C/c1ccccc1C(=O)O)c1ccncc1,47.8%
21,Cc1ccc(C(=O)N/N=C/c2c(O)ccc3ccccc23)cn1,-8.14%
22,COc1ccc(/C=N/NC(=O)c2snnc2C)c(OC)c1OC,4.13%

row,Structure (SMILES),inhibition
1,Cc1ccc(NC(=O)[C@H](C)NC(=O)C2CCN(C(=O)[C@@H](NC(=O)OC(C)(C)C)C(C)C)CC2)cc1,-5.73%
2,CC(C)[C@H](NC(=O)c1ccco1)C(=O)OCC(=O)NC12CC3CC(CC(C3)C1)C2,16.5%
3,O=C(Nc1cccc(-n2cnnn2)c1)c1cnccc1Cl,-2.47%
4,O=C(NCc1ccccc1)c1ccc(CN2CCC(Cc3ccccc3)CC2)cc1,63.1%
5,CCCc1ccc2oc(C(=O)N3CCC(N4CCCC(O)C4)CC3)c(C)c2c1 (centres undefined),9.91%
6,O=C(NC1=NCCS1)c1cc(-c2ccccc2)nn1-c1ccccc1,12.3%
7,O=C(O)c1ccc(N/N=C/c2cccc3cccnc23)cc1,-19.9%
8,Cc1cccc2cc(/C=N/NC(=O)c3ccccc3O)c(Cl)nc12,-1.47%
9,CCOc1ccccc1C(=O)N/N=C/c1cccc2cccnc12,78.1%
10,CCOc1ccc(C(=O)Nc2cccc3cccnc23)cc1,39%
11,O=C(COc1cccc2cccnc12)N/N=C/c1ccccc1O,21.3%
12,COc1cccc(/C=N/NC(=O)COc2cccc3cccnc23)c1O,22.2%
13,O=C(N/N=C/c1ccnc2ccccc12)c1ccccc1O,24.1%
14,COc1ccc(C(=O)N/N=C/c2cccnc2)cc1,-12.5%
15,O=C(c1ccccc1)N1CCN(C(=S)NCc2ccco2)CC1,-12.8%
16,Cc1cc(/C=N/O)c(C)n1-c1cccc(Cl)c1,5.04%
17,Nc1c(C(=O)Nc2ccc3c(c2)OCCO3)nnn1Cc1cccc(Br)c1,1.42%
18,CCOc1ccc(N=C2NC(=O)C(CC(=O)Nc3ccc(OC)cc3)S2)cc1 (centres undefined),23%
19,N#Cc1ccc(C23CC4(C2)[C@H](CN(Cc2ccc(-c5ccccc5)cc2)[C@@H]4c2ccccc2)C3c2ccccc2)cc1 (some centres undefined),34.9%
20,CCN(CC)C(=O)CSc1nc(OC)cc(=O)[nH]1,-3.35%
21,COC(=O)C1=C(C(=O)OC)[C@@H]2N(Cc3ccccc3)c3ccccc3[C@@]23C[C@@H](CO)N(C(=O)NC2CCCC2)C3=N1,39.9%
